Consider 17 compounds from PubChem BioAssay (NCI).

The panel holds about 83,000 compounds, 20% with a hit somewhere; the sample as a whole holds those more often.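 Note: values are percent growth. 100 is the growth of untreated cells, values between 100 and 0 indicate rising inhibition; between -100 and 0 indicates cell death.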 Unmarked numbers belong to inactive results. Active and inactive are the calls of the source. Rule for the calls: active = growth percent below 10; inactive = the rest.

Among the test systems are T-47D breast; BT-549 breast; SW-620 colon; MCF7 breast; HCT-116 colon; HCC-2998 colon; KM12 colon; MDA-MB-435 melanoma.
Common to all, as to assay: NCI-60 one-dose screen, 48 h (100 = growth as untreated, 0 = no growth, -100 = all killed)
Common to all, as to details: 10 µM unless noted

With `O=C(/C=C/c1ccccc1Br)c1cccc(OCCCCOc2cccc(C(=O)/C=C/c3ccccc3Br)c2)c1`, the growth with T-47D breast was 75.4%; in the assay with BT-549 breast it was 104%; with SW-620 colon, 99%; in the assay on MCF7 breast, 28.1%; with HCT-116 colon, 16.4%; with HCC-2998 colon it was 109%. In addition, the growth with KM12 colon is 101%.
Regarding `COc1cc(/C=C/c2cc(/C=C/c3ccc(O)c(OC)c3)n(C(=O)c3ccccc3Br)n2)ccc1O`, the growth in the assay with T-47D breast is 49%; in the assay on BT-549 breast, 14.5%; in the assay with SW-620 colon, 20.9%; in the assay with MCF7 breast it was 20.2%; in the assay on HCT-116 colon it was 6.9% (active); in the assay with KM12 colon it was 4.98% (active).
Consider `CN1C2CCC1/C(=C\c1ccc(F)cc1)C(=O)/C2=C/c1ccc(F)cc1`, for which the growth in the assay on T-47D breast is 41.2%; in the assay with BT-549 breast, 39.6%; with SW-620 colon it was 38.2%; with MCF7 breast, 24.5%; in the assay on HCT-116 colon, 9.46% (active); in the assay on HCC-2998 colon, 82.6%. Besides, the growth with KM12 colon is 31.3%.
For the compound `CCc1c(C)c2ccc(O)c(-c3cc(-c4ccccc4)c(C#N)c(=O)[nH]3)c2oc1=O`, the growth with T-47D breast is 85.9%; in the assay with BT-549 breast, 113%; in the assay with SW-620 colon, 105%; in the assay on MCF7 breast it was 84.7%; in the assay with HCT-116 colon, 95.7%; in the assay with HCC-2998 colon it was 111%. In the assay on KM12 colon, the growth was 96.2%.
With `O=C1c2cccc3cccc(c23)C(=O)N1CCCCCCCCCCN1C(=O)c2cccc3cccc(c23)C1=O`, the growth was 97.7% with T-47D breast; 104% in the assay with MDA-MB-435 melanoma; 104% in the assay with SW-620 colon; 86.9% with MCF7 breast; 117% in the assay on HCT-116 colon; 112% in the assay on HCC-2998 colon. For the same compound, in the assay with KM12 colon, the growth is 109%.
With `COc1ccc([C@H]2c3[nH]c4ccccc4c3C[C@H]3C(=O)N(CCCCCCC(=O)NO)CC(=O)N23)cc1`, the growth with T-47D breast was 7.57% (active); with BT-549 breast it was 62.4%; with SW-620 colon it was 4% (active); with HCT-116 colon, 10.4%; in the assay with HCC-2998 colon it was 6.81% (active); in the assay on KM12 colon, 49.8%.
With `Nc1c(C(=O)Nc2cccc(Cl)c2)sc2nc3c(cc12)C(=O)CCC3`, the growth was 52.9% with T-47D breast; -39.1% (active) in the assay on MDA-MB-435 melanoma; 31.3% in the assay on SW-620 colon; 16.7% in the assay with MCF7 breast; 27.4% with HCT-116 colon; 8.27% (active) in the assay with HCC-2998 colon. For the same compound, the growth in the assay with KM12 colon was 21.6%.
As for `COc1cc(C2CC(c3ccc(Cl)cc3)=NN2C(C)=O)ccc1Oc1nc2c(c(=O)n(C)c(=O)n2C)n1C` (stereo unspecified), the growth with T-47D breast was 76.8%; in the assay with BT-549 breast, 83.2%; in the assay on SW-620 colon, 98.1%; in the assay with MCF7 breast it was 70.2%; in the assay on HCT-116 colon, 85.5%; in the assay with HCC-2998 colon it was 87.3%. The growth in the assay with KM12 colon was 78.2%.
For `Cc1nn(-c2cccc(Cl)c2)c(C)c1N=Nc1ccc(Br)cc1`, the growth in the assay with T-47D breast is 80.5%; with BT-549 breast it was 97.6%; in the assay on SW-620 colon it was 103%; in the assay with MCF7 breast, 89.4%; with HCT-116 colon it was 89.5%; in the assay with HCC-2998 colon, 100%. For the same compound, the growth in the assay with KM12 colon is 100%.
For the compound `O=C(O)CSc1ccc(NCc2oc(CO)cc(=O)c2O)cc1`, the growth in the assay with T-47D breast was 108%; with BT-549 breast it was 92.8%; in the assay with SW-620 colon it was 105%; in the assay on MCF7 breast it was 93.8%; in the assay on HCT-116 colon, 95.2%; in the assay on HCC-2998 colon, 99.9%. For the same compound, the growth in the assay with KM12 colon is 100%.
Turning to `CC(C)=CC[C@@H]1CC2(CC=C(C)C)C(=O)C(OC3(C(=O)c4ccccc4)C(=O)C4(CC=C(C)C)C[C@@H](CC=C(C)C)C(C)(C)C(CC=C(C)C)(C4=O)C3=O)(C(=O)c3ccccc3)C(=O)C(CC=C(C)C)(C2=O)C1(C)C` (stereo partly specified), the growth in the assay with T-47D breast was 1.58% (active); in the assay with MDA-MB-435 melanoma, 6.28% (active); with SW-620 colon it was 9.62% (active); in the assay on MCF7 breast, 2.12% (active); in the assay on HCT-116 colon it was -33.4% (active); in the assay on HCC-2998 colon, 10.7%. In the assay with KM12 colon, the growth was 6.68% (active).
Consider `O=C(c1ccccc1)c1cccc(C(Br)Br)c1`, for which the growth with T-47D breast is 88.4%; in the assay on BT-549 breast it was 99.4%; with SW-620 colon, 66.3%; with MCF7 breast, 65.6%; with HCT-116 colon, 65.9%; in the assay with HCC-2998 colon, 94%. For the same compound, the growth in the assay with KM12 colon is 75.2%.
As for `COc1cc(C2CC(c3ccc(Cl)cc3)=NN2C(C)=O)ccc1Oc1ccnc2cc(Cl)ccc12` (stereo unspecified), the growth was 53.9% with T-47D breast; 92% with BT-549 breast; 66.3% with SW-620 colon; 42.5% in the assay with MCF7 breast; 24.5% in the assay with HCT-116 colon; 73.5% with KM12 colon.
Consider `C=C(C)[C@@H]1CC[C@]2(C(=O)NS(=O)(=O)c3ccccc3)CC[C@]3(C)[C@H](CC[C@@H]4[C@@]5(C)CC[C@H](OC(=O)NS(=O)(=O)c6ccccc6)C(C)(C)[C@@H]5CC[C@]43C)[C@@H]12`, for which the growth with T-47D breast was 1.6% (active); in the assay with BT-549 breast, -0.983% (active); with SW-620 colon, 16.6%; with MCF7 breast, 2.66% (active); with HCT-116 colon it was -44.1% (active); in the assay on HCC-2998 colon it was -8.69% (active). In addition, the growth with KM12 colon is 4.05% (active).
Take `CC(C)(C)c1cc(C[P+](c2ccccc2)(c2ccccc2)c2ccccc2)cc(C(C)(C)C)c1O`: the growth in the assay on T-47D breast is -4.23% (active); in the assay on MDA-MB-435 melanoma, -38% (active); with SW-620 colon, 10.6%; in the assay with MCF7 breast, 3.43% (active); in the assay on HCT-116 colon, 5.83% (active); in the assay on HCC-2998 colon, 14.6%. Besides, the growth in the assay with KM12 colon was -38.6% (active).
As to `C=C1C(=O)O[C@H]2[C@H]1CC/C(COC(=O)NCc1cn(C)c3ccccc13)=C\CC[C@@]1(C)O[C@@H]21`, the growth in the assay with T-47D breast is -54.1% (active); in the assay on MDA-MB-435 melanoma, -30.4% (active); with SW-620 colon, -48.4% (active); in the assay with MCF7 breast, 3.65% (active); with HCT-116 colon, -97.2% (active); with HCC-2998 colon it was 49.1%. Moreover, the growth in the assay on KM12 colon is 39.5%.
Regarding `CC1(C)CN(CCNc2nccc(-c3c(-c4cccc(O)c4)nc4sccn34)n2)S(=O)(=O)N1`, the growth is 75.6% in the assay with T-47D breast; 80.9% with BT-549 breast; 87.6% in the assay with SW-620 colon; 70% in the assay on MCF7 breast; 28% in the assay on HCT-116 colon; 93.4% with HCC-2998 colon. In addition, the growth in the assay with KM12 colon was 76.4%.
